Assay outcomes deposited in PubChem by National Center for Advancing Translational Sciences (NCATS).
In the library only some 6.2% were active in any assay of this set; here they are far more common.
RORg inh: blocks mouse ROR gamma transcriptional activity. actives 5.4% (n = 310,000). P51450. Potency, µM (series often up to 53.6 µM), hits mostly inhibitors. Drosophila S2 Gal4-RORgamma UAS-luciferase reporter, 20 h. AID 2551; note: nearly all actives have a fitted effect of over 60% in size
Target sequence (P51450 whole entry, looked up, the tested form may be a part): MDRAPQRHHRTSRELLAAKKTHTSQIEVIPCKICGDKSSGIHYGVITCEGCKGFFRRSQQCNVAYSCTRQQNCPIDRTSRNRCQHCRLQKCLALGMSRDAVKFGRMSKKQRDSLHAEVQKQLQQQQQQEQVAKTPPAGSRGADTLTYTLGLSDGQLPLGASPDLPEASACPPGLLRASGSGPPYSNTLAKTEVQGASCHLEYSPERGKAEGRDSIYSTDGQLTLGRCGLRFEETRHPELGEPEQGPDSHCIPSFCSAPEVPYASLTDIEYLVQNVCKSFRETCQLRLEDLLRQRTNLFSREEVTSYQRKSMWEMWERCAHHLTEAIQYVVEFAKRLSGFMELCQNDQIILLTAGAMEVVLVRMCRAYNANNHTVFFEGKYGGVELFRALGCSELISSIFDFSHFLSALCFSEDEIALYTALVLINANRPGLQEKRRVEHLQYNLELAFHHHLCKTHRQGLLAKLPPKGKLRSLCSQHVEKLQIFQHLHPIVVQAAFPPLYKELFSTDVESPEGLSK
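Luminescence from a UAS-regulated Photinus luciferase reporter in stably transfected Drosophila Schneider cells is measured; decreased signal marks ROR gamma inhibition. Fusion expression is induced by 700 uM copper sulfate for 20 hr.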
Gal4-VP16 FLuc: inhibits Gal4-VP16 luciferase reporter, ROR gamma counter-screen; Drosophila S2 Gal4-VP16 UAS-luciferase, luminescence, 20 h; Potency, µM (series often up to 53.6 µM), usual class: inhibitors; actives 3.5% (n = 310,000); AID 2546;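 note: Gal4-VP16 expression switched on by copper sulfate through the metallothionein promoter; nearly all actives have a fitted effect of over 50% in size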
KinaseGlo FLuc: blocks Kinase-Glo luciferase, a counter-screen artifact. actives 0.28% (n = 200,000). Kinase-Glo luciferase, ATP luminescence, 8 min. AID 1379. Q27757. Potency, µM (titrated, usually from 38.3 µM), usual class: inhibitors; note: nearly all actives have a fitted effect of over 60% in size
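Inhibition of Kinase-Glo luciferase light generation was assessed at 10 uM ATP in pH 7.2 imidazole buffer, with luminescence measured after eight minutes at ambient temperature.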
A number is an active result; i = inactive; ? = inconclusive; nt = no result given; [ ] = another dose, or the depositor's remark. Calls come from the whole dose curve; as a rule, active = well fitted curve in the direction sought with a large enough effect; inconclusive = small, poorly fitted or top-dose-only effect, or another doubt; inactive = no such curve, though single readings can be large; an effect the other way counts as inactive or inconclusive.

SMILES | RORg inh | Gal4-VP16 FLuc | KinaseGlo FLuc
O=C(Nc1cccc(S(=O)(=O)N2CCCCC2)c1)c1ccccc1NS(=O)(=O)c1ccc(F)cc1 | ? | ? | i
Cc1cccc(OCc2nnc(SCC(=O)N3c4ccccc4CC3C)n2C)c1C (configuration not stated) | ? | 14.1µM | i
O=C(O)Cc1ccc(NC(=O)c2cnccn2)cc1 | 11µM | ? | i
CN1CCN([C@@H](c2ccccc2)c2ccc(Cl)cc2)CC1 | i[2.98 µM] | i | i
CCCCN(C)S(=O)(=O)c1ccc(C(=O)N(CCN(C)C)c2nc3ccc(C)cc3s2)cc1 | i | i | i
C=CCNc1nc(NCC)nc(N2CCOCC2)n1 | 2µM | i | i
COc1ccccc1N1CCN(CCCn2c(=S)[nH]c3ccccc3c2=O)CC1 | 13µM | ? | nt
COc1ccc(NC(=S)N=Nc2c(O)[nH]c3ccccc23)cc1 | 1.3µM | 3.5µM | nt
O=C(NCc1ccco1)c1cnn2c(C(F)(F)F)cc(-c3ccccc3)nc12 | 16µM | 11µM | i
Cc1ccc(C)c(NC(=S)Nc2ncccc2C)c1 | 3.5µM | ? | i
Cc1cc2ccccn2c1C(=O)c1ccc(Cl)cc1 | ? | 15.8µM | i
COc1cccc(/C=N/NC(=O)C(=O)NCc2cccnc2)c1OC | i | i | i
CCn1c(NC(=O)c2ccc(COc3ccc(C)cc3[N+](=O)[O-])o2)nc2ccccc21 | 2.2µM | 5µM | i
COc1ccc(-n2cc(-c3ccc(OC)c(OC)c3)[nH]c2=S)cc1 | 2µM | 10µM | i
COc1ccc(CNCCNC(=O)c2nonc2N)cc1OC | i | i | i
COc1ccc(S(=O)(=O)Nc2ccc(F)cc2)cc1N(C)S(=O)(=O)c1ccc(Cl)cc1 | i | i | i
CCn1ncc(/C=N/NC(=O)c2ccc3c(c2)OCO3)c1C | i | i | i
O=S(=O)(c1ccccc1Br)N(Cc1ccccc1)Cc1ccco1 | i | i | nt
O=C(Nc1ccncc1)c1ccc(F)cc1 | ? | ? | i
O=C(N/N=C/C=C\c1cccc([N+](=O)[O-])c1)c1cccnc1 | 6.31µM | ? | nt
COc1cc2c(cc1OC)C1C(=O)c3c(O)cc4c(c3OC1CO2)C=CC(C)(C)O4 (configuration not stated) | 6.31µM | 0.891µM | i
CCN(CC)CCNc1nc(-c2ccc(OC)cc2)c(-c2ccc(OC)cc2)s1 | ? | i | nt
Cc1ccc(/C=N/NC(=O)c2cc(C3CC3)nc3ccccc23)o1 | ? | ? | i
COP1(=O)CC(O)C(O)C(COCc2ccccc2)O1 (configuration not stated) | i | i | nt
CC[C@H](C)[C@H](NC(N)=O)C(=O)Nc1ccc2c(c1)OCO2 | i | i | i
SMILES | RORg inh | Gal4-VP16 FLuc | KinaseGlo FLuc
O=C1NC(=O)/C(=C/c2cccc([N+](=O)[O-])c2)N1 | i | i | nt
O=C(O)c1cc(S(=O)(=O)Nc2cccc(F)c2)ccc1Cl | nt | nt | i
O=C(Oc1ccccc1)N1CCC2(CCCN(c3ccncc3)C2)CC1 | i | i | i
CC(C)NC(=O)N1CC2(CCN(S(=O)(=O)c3ccccc3)CC2)C1 | i | i | i
Fc1cccc(NC(=S)N2CCn3cccc3C2c2cccnc2)c1 (configuration not stated) | i | i | i
CCOCCCNC(=O)CCn1nc(-c2ccc(Cl)cc2)ccc1=O | i | i | nt
COc1ccc(NC(=S)NCCCc2ccccc2)cc1 | 3.5µM | 13µM | i
COc1ccc(OC)c(NC(=O)C2CC2c2ccccc2)c1 (configuration not stated) | i | i | nt
CC(=O)Nc1ccc(C(=O)N/N=C/c2cc(Br)cc(Br)c2O)cc1 | 5.01µM | i | i
CS(=O)(=O)Nc1ccc([N+](=O)[O-])cc1OC1CCCCC1 | i | i | i
O=C(N/N=C/c1ccoc1)c1ccccc1O | 10µM | 18µM | nt
O=C(CS(=O)(=O)c1ccccc1)Nc1ncc([N+](=O)[O-])s1 | i | i | nt
COc1ccc(/C(=N/Nc2ncnc3ccccc23)C(=O)O)cc1 | 0.282µM | 0.501µM | nt
COC(=O)c1ccc(C(NC(=O)OCc2ccccc2)/C(=C/[C@@H](C)C(=O)NCCc2c[nH]c3ccccc23)c2cccnc2)cc1 (some centres not stated) | i | i | i
O=C(N/N=C/c1cccs1)/C(=C/c1ccccc1)NC(=O)c1ccccc1 | 11.2µM | ? | i
COc1ccc(CC(=O)NC(=S)Nc2ccc(S(=O)(=O)NC(C)(C)C)cc2)cc1 | 13µM | i | i
Nc1ccc(S(=O)(=O)Nc2ccccn2)cc1 | i | i | i
NC(=O)c1ccc(-n2nnnc2SCc2ccccc2)cc1 | i | i | i
COc1ccc(C(=O)Nn2c(SCC(=O)NCc3ccccc3)nc3ccccc3c2=O)cc1 | 10µM | i | i
CCC1Oc2ccc(C)cc2N(CC(=O)N(Cc2ccc(C)o2)C2CC(C)(C)NC(C)(C)C2)C1=O (configuration not stated) | ? | i | i
O=C(NNC(=S)Nc1ccccc1Cl)c1ccncc1 | i | i | nt
O=C(CC1C(=O)CCCC1=O)c1ccccc1 | 10µM | ? | i
CCOc1cc(NS(C)(=O)=O)c(OCC)cc1NC(=O)c1cccs1 | i | i | i
CC(C)Cn1nnnc1S(=O)(=O)Cc1cccc(C#N)c1 | i | i | i
CC1=CC2=NC(=O)/C(=C\c3cn(C)c4ccccc34)C(=N)N2O1 | i | i | i
SMILES | RORg inh | Gal4-VP16 FLuc | KinaseGlo FLuc
N#Cc1ccc(CN2CC[C@@]3(CCCN(C(=O)c4cccc(F)c4)C3)C2)cc1 | i | i | i
CC(=O)c1cccc(NC(=O)CCNC(=O)c2cccc(C)c2)c1 | i | i | nt
Cc1cc(C)cc(-n2nnn(C3C/C(=N/NC(N)=S)C4OCC3O4)c2=S)c1 (configuration not stated) | ? | i | i
Cc1nnc(NC(=O)CSc2nnc(-c3ccco3)o2)s1 | 1.58µM | 5.01µM | i
COc1ccc(NC(=S)N(CCCN2CCOCC2)Cc2cn(C)c3ccccc23)cc1OC | i | i | i
CN1CCN(c2ncc3nc(-c4ccc(F)cc4)c(=O)n(Cc4cccs4)c3n2)CC1 | ? | i | nt
COc1cc(CCC(=O)OCC(=O)NC2CCCC(C)C2C)cc(OC)c1OC (configuration not stated) | i | i | i
Cc1ccc(Cl)cc1NC1=NC(=S)N(C(C)C)C12CCCCC2 | 2.8µM | 3.5µM | i
CN(C)c1ccc(-c2nccc(NCCN3CCOCC3)n2)cc1 | ? | ? | i
C=CCN=Cc1c(C)[nH]n(-c2ccccc2)c1=O | i | i | i
CC(=O)c1sc(C(C)(C)C)cc1NC(=O)c1ccccc1C(=O)O | ? | i | nt
Nc1nnnn1/N=C/C=C/c1ccccc1 | i | i | i
CC(=O)Nc1nonc1-c1ccccc1 | i | i | i
CCc1ccc(OCc2nc(-c3ccccn3)no2)c(Br)c1 | ? | ? | i
CCOc1ccc(S(=O)(=O)NCCC(=O)NCC(c2ccccc2OC)N2CCCC2)cc1 (configuration not stated) | i | i | nt
O=C(O)c1ccc(N=Nc2c(O)[nH]c3ccccc23)cc1 | ? | 35µM | nt
Cc1ccccc1NC(=O)c1ccc(-n2cncn2)nc1 | 18µM | i[0.365 µM] | i
CC1=NN(C(=O)COc2cc(C)ccc2C(C)C)C(O)(c2ccccc2)C1 (configuration not stated) | 11µM | 18µM | nt
COc1cc(-c2nc3ccc4ccccc4c3c3c2CCC3)cc(OC)c1O | i | ? | i
Cc1ccc(C)c(S(=O)(=O)Nc2ccccc2C(=O)Nc2cc(C)on2)c1 | i | i | i
Cc1ccc(CNC(=O)Cc2ccc(NC3=NC4CS(=O)(=O)CC4S3)cc2)cc1 (configuration not stated) | i | i | nt
CCOc1cccc2sc(N(CCCN(C)C)C(=O)c3ccc(S(=O)(=O)N(C)Cc4ccccc4)cc3)nc12 | i | ? | nt
COc1cccc2sc(N(CCCN(C)C)C(=O)c3ccc(S(=O)(=O)N4CCc5ccccc5C4)cc3)nc12 | i | 28µM | nt
